Measured values published in PubChem BioAssay (NCATS).
Records with an inconclusive call do not appear. Entries that show only a call come without a potency. Activity calls are given as the source filed them. Unless noted, the call rests on the fitted dose curve; in most records, active means well fitted curve in the direction sought with a large enough effect; inconclusive means small, poorly fitted or top-dose-only effect, or another doubt; inactive means no such curve, though single readings can be large; an effect the other way counts as inactive or inconclusive.

Experiments:
[1] = qHTS for differential inhibitors of proliferation of Plasmodium falciparum line W2 (AID 1883); details: Potency: Plasmodium falciparum W2 proliferation inhibition; series mostly up to 28.7 µM;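 further: potency means the concentration at half of the fitted maximal effect; parasites grown with compound for 72 h before lysis and staining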
[2] = qHTS for differential inhibitors of proliferation of Plasmodium falciparum line HB3 (AID 1886); details: Potency: Plasmodium falciparum HB3 proliferation inhibition; series mostly up to 28.7 µM;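 further: potency means the concentration at half of the fitted maximal effect; parasites grown with compound for 72 h before SYBR Green readout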
[3] = qHTS Assay for Modulators of Human Peripheral Myelin Protein 22 (PMP22) Expression/Activity (AID 1967; active means well fitted curve in the direction sought with a large enough effect in the signal ratio; the % refers to the signal ratio); details: Cell-based PMP22 reporter, dual-color luciferase ratio, mouse Pmp22 promoter in mouse Schwann cells; series mostly up to 115 µM
How it was run: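 Quantitative HTS in a mouse Schwann cell line expressing dual click beetle luciferases: Pmp22 promoter (green) and control EF-alpha promoter (red). After 24h treatment, corrected green/red signal ratio gave %Activity relative to untreated cells.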

[4] = target: ATP-dependent DNA helicase Q1 (Homo sapiens) (UniProt P46063); test: qHTS Validation Assay for Inhibitors of RecQ-Like Dna Helicase 1 (RECQ1) (AID 2353); details: recombinant RECQ1 helicase DNA unwinding assay; series mostly up to 25.6 µM
ATP-dependent DNA helicase Q1 (Homo sapiens), sequence (P46063 whole entry, looked up): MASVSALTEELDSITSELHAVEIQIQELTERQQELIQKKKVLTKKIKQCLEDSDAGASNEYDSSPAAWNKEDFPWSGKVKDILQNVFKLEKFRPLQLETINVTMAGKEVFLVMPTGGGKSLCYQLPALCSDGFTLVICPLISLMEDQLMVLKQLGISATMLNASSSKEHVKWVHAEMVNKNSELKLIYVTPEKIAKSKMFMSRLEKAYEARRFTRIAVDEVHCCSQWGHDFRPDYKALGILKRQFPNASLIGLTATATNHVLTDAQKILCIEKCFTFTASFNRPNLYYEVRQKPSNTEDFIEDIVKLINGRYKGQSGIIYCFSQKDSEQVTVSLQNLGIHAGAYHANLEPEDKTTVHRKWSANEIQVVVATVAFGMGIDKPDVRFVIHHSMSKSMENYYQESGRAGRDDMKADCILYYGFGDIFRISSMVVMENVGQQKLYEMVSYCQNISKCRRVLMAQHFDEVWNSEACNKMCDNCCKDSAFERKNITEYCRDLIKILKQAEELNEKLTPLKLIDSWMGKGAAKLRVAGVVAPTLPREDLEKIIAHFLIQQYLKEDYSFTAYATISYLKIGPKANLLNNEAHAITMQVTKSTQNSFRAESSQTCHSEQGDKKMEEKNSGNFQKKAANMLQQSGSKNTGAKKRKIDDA
How it was run: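 50 nM RECQ1T1 preincubated 15 min with compound in Tris pH 8.0 buffer with MgCl2, DTT, Tween-20 and 2.5 ug/ml poly(dI-dC); started with 200 nM TAMRA/BHQ-2 forked duplex and 2 mM ATP. Unwinding read as fluorescence (525/598 nm), two reads 2 h apart.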

[5] = qHTS Assay for Identification of Small Molecule Inducers of Hypoxia Response (AID 2120; active means well fitted curve in the direction sought with a large enough effect in the signal ratio, with a control signal flat, not every such curve was filed as active; the % refers to the signal ratio); details: hypoxia response reporter cells, beta-lactamase ratio readout; series mostly up to 104 µM
How it was run: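 HRE-bla ME-180 cells in Opti-MEM with 0.5% dialyzed FBS, pre-plated 4-5 h, then compound titration for 17 h at 37 degrees Celsius. CCF4 loaded 2.5 h at room temperature; 460/530 nm ratio gave %Activity and AC50 for induction.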

[6] = qHTS for differential inhibitors of proliferation of Plasmodium falciparum line Dd2 (AID 1882); details: Potency: Plasmodium falciparum Dd2 proliferation inhibition; series mostly up to 28.7 µM; further: nearly all actives have a fitted effect of over 65% in size
How it was run: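 Dd2-infected erythrocytes (0.3% parasitemia, 2.5% hematocrit final) incubated with compound 72 h at 37 C, 5% CO2; lysed with saponin/Triton buffer containing SYBR Green I, incubated overnight in the dark, then read by fluorescence (485/535 nm). Normalized to 0.29 uM artemisinin and DMSO.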

[7] = target: Ferritin light chain (Equus caballus) (UniProt P02791); test: qHTS Validation Assay for Identification of Novel General Anesthetics (AID 2323); details: horse apoferritin, anesthetic-site fluorescent probe displacement; series mostly up to 76.9 µM
Ferritin light chain (Equus caballus), sequence (P02791 2-175 limits assumed): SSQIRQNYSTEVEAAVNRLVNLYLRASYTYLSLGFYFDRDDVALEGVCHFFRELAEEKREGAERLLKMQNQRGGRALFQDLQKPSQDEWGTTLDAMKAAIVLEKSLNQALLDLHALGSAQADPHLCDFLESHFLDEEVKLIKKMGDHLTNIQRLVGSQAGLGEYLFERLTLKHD
How it was run: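 Apoferritin from horse spleen (10 uM) was mixed with 1-aminoanthracene at 50% saturation in PBS, then compounds were added. After 10 min at room temperature, fluorescence was read (ex 380 nm, em 535 nm) and normalized to free-probe and complex controls.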

[8] = target: RecQ-like DNA helicase BLM (Homo sapiens) (UniProt P54132); test: qHTS Validation Assay for Inhibitors of Bloom's syndrome helicase (BLM) (AID 2364); details: BLM helicase DNA unwinding, fluorescence, in vitro; series mostly up to 57.1 µM
RecQ-like DNA helicase BLM (Homo sapiens), sequence (P54132 whole entry, looked up): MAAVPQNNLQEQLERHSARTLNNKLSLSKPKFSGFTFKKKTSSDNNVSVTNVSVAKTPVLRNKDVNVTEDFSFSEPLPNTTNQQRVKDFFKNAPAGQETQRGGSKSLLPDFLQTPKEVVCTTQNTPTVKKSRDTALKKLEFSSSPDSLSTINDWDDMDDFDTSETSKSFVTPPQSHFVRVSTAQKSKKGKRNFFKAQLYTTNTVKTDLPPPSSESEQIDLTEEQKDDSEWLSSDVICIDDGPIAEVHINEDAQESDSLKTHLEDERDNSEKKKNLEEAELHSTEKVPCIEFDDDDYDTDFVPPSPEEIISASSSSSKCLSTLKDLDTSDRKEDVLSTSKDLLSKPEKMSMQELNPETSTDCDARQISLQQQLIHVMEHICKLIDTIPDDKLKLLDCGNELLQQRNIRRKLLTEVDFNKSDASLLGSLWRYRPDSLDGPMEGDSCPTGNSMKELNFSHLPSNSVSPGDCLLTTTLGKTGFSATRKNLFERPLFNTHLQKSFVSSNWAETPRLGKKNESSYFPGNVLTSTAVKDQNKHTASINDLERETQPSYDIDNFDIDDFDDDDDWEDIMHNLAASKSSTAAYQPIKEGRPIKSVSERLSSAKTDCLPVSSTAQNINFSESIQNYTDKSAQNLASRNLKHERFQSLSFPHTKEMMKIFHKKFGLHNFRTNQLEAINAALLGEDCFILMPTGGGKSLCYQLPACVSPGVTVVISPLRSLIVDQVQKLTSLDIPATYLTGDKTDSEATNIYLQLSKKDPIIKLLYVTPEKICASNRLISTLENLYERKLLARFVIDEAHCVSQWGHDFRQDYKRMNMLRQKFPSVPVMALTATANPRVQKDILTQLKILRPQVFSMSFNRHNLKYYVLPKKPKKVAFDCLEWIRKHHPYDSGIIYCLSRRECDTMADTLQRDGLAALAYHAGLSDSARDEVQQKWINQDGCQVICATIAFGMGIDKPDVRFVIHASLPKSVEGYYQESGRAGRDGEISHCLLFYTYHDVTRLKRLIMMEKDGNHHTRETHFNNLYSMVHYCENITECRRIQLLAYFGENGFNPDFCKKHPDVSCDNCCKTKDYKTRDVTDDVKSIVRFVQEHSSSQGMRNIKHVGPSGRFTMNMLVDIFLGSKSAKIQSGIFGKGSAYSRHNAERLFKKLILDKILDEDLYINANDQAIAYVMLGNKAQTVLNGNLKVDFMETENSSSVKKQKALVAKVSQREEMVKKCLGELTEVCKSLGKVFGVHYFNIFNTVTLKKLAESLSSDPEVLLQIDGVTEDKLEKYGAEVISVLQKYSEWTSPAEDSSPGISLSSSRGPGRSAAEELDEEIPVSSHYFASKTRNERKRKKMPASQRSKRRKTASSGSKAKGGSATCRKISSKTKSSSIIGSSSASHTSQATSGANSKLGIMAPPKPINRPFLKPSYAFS
How it was run: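 50 nM BLM preincubated 15 min at room temperature with compound in pH 8.0 Tris buffer containing 2.5 ug/ml poly(dI-dC); started with 200 nM TAMRA/BHQ-2 forked duplex and 2 mM ATP (final). Unwinding read as TAMRA fluorescence increase, two reads 2 h apart.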

CCN(CCCl)Cc1ccccc1Br
Potency [1]: 11.2 µM (active) | Potency [2]: 10 µM (active) | outcome [3]: inactive | Potency [4]: inactive

O=Cc1ccco1
outcome [5]: inactive

O=C1CC[C@@]2(O)C3Cc4ccc(O)c5c4C2(CCN3CC2CC2)[C@H]1O5 (some centres not stated)
Potency [6]: inactive | Potency [1]: 10 µM (active) | outcome [3]: inactive | outcome [7]: inactive

CCOC(=O)c1ccccc1C(=O)OCC
outcome [5]: inactive

CN1CCC(c2c[nH]c3ccc(O)cc23)CC1
Potency [6]: inactive | Potency [1]: 8.91 µM (active) | outcome [3]: inactive | outcome [7]: inactive | Potency [4]: inactive

O=c1c2ccccc2[se]n1-c1ccccc1
Potency [1]: 17.8 µM (active) | outcome [7]: inactive | Potency [4]: inactive | Potency [8]: inactive

CC(N)Cc1c[nH]c2ccc(OCc3cccs3)cc12 (configuration not stated)
Potency [1]: 7.94 µM (active) | Potency [2]: 11.2 µM (active) | outcome [7]: inactive | Potency [4]: inactive | Potency [8]: inactive

C[C@]12CCC(=O)C[C@@H]1CC[C@@H]1[C@@H]2CC[C@]2(C)[C@@H](O)CC[C@@H]12
outcome [5]: inactive

COc1ccc2c(c1)[C@@]13CCCC[C@H]1[C@@H](C2)NCC3
Potency [1]: 1.12 µM (active) | Potency [2]: 11.2 µM (active) | outcome [7]: inactive | Potency [4]: inactive | Potency [8]: inactive

CCCCCl
outcome [5]: inactive

C=CCN=C=S
outcome [5]: inactive

Oc1cc(Cl)c(Cl)cc1Cl
outcome [5]: inactive

O=C/C=C/c1ccccc1
outcome [5]: inactive

[O]=[Cd]
outcome [5]: inactive

O=CC=O
outcome [5]: inactive

ClC(Cl)(Cl)Cl
outcome [5]: inactive
